# Measurements as given in article PMC7862700, “An all-to-all approach to the identification of sequence-specific readers for epigenetic DNA modifications on cytosine”.
# Assays:
# Assay in all cases: DAPPL (digital affinity profiling via proximity ligation, sequencing); 10 mM Tris-HCl pH 7.5, 50 mM NaCl, 1 mM DTT, 4% glycerol, room temperature, 30 min; GST-TFs on glutathione beads, 16-mer random dsDNA library, 0.1% formaldehyde crosslink after washing; high values mean tight binding
# FLI1 = molecular target: T1, FLI1 (Homo sapiens, UniProt Q01543 1-452); conditions: protein: recombinant; tags: N-terminal GST; dsDNA, one strand shown
# T1 sequence: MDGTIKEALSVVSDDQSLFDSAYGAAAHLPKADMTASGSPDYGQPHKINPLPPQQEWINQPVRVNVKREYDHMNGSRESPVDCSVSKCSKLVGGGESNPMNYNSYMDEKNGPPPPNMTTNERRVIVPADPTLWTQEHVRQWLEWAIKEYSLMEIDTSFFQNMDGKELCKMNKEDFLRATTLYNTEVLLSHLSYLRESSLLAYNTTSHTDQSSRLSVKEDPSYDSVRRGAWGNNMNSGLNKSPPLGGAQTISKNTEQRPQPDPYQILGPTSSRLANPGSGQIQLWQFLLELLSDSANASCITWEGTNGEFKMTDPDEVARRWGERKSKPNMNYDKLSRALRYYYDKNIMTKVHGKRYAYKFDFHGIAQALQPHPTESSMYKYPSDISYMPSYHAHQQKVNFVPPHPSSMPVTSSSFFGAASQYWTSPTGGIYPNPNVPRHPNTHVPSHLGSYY
# How it was run: (§1)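 Sequencing on an Illumina NextSeq500 followed washing, crosslinking with 0.1% formaldehyde, proximity ligation (BsaI/T4 ligase, 1 h, 37 °C) and PCR amplification of pools that had been incubated for 30 min at room temperature with 200 nmole of a random double-stranded 16-mer DNA library in Tris/NaCl/DTT/glycerol buffer. Each pool held DNA-barcoded human transcription factors, expressed in yeast as GST fusions and captured on glutathione beads, plus a tag-only sample. Binding signal is a hexamer's read frequency for a factor divided by its frequency in the tag-only sample.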
# ELK1 = molecular target: T2, ELK1 (Homo sapiens, UniProt P19419 1-428); conditions: protein: recombinant; tags: N-terminal GST; dsDNA, one strand shown
# T2 sequence: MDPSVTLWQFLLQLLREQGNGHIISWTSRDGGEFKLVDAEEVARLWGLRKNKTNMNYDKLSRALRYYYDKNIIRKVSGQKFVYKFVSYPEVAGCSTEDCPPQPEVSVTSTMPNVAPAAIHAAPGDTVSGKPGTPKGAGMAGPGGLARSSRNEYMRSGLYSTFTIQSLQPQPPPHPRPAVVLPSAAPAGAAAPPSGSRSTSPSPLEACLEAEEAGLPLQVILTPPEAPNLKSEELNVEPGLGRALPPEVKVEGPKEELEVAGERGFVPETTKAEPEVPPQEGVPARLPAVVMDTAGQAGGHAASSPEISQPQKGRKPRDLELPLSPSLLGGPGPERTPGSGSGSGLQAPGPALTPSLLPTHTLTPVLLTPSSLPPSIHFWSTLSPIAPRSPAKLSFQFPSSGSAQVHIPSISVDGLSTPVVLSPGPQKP
# How it was run: as §1
# GABPA = molecular target: T3, GABPA (Homo sapiens, UniProt Q06546 1-454); conditions: protein: recombinant; tags: N-terminal GST; dsDNA, one strand shown
# T3 sequence: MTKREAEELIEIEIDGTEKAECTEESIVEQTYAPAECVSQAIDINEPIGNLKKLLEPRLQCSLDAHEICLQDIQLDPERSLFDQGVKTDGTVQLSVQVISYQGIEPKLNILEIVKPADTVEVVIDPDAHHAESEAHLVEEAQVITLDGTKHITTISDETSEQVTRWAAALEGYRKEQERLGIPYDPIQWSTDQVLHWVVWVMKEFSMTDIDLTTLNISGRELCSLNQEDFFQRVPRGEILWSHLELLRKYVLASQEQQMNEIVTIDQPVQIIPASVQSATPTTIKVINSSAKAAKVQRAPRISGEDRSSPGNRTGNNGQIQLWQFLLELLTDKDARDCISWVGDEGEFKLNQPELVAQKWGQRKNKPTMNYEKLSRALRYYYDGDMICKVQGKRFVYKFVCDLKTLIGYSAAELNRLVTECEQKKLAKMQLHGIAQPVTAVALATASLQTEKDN
# How it was run: as §1
# ERG = molecular target: T4, ERG (Homo sapiens, UniProt P11308 1-479); conditions: protein: recombinant; tags: N-terminal GST; dsDNA, one strand shown
# T4 sequence: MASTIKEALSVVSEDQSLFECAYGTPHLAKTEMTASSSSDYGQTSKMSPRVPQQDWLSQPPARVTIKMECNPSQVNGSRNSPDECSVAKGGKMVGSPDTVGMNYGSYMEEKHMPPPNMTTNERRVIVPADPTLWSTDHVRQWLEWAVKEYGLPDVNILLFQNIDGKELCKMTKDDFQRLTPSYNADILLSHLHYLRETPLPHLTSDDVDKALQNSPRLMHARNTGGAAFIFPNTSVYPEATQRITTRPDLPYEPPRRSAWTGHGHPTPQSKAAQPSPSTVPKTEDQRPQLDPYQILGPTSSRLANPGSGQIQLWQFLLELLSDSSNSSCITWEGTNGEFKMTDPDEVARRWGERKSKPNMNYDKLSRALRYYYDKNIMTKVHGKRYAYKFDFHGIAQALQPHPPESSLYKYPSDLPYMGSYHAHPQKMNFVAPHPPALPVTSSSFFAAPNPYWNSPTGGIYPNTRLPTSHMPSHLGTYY
# How it was run: as §1
# ELF1 = ELF1 (Homo sapiens, UniProt P32519 1-619); conditions: protein: recombinant; tags: N-terminal GST; dsDNA, one strand shown
# Chain of ELF1 (P32519 whole entry): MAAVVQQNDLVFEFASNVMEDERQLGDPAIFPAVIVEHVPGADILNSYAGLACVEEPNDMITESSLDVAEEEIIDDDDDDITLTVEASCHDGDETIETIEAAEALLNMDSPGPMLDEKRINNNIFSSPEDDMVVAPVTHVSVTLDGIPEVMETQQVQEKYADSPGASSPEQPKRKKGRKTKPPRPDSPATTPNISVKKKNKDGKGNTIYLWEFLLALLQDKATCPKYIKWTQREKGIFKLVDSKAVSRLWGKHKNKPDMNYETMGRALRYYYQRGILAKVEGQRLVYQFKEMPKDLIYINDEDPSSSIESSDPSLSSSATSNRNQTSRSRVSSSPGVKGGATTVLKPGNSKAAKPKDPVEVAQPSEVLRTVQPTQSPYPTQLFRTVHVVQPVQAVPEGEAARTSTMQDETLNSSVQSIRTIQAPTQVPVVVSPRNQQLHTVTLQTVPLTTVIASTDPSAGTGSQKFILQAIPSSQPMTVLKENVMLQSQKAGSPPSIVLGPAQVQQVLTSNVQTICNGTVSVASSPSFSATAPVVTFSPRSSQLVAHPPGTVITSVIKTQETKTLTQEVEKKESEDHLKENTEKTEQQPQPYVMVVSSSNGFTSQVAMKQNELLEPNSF
# How it was run: as §1
# EHF = molecular target: T5, EHF (Homo sapiens, UniProt Q9NZC4 1-300); conditions: protein: recombinant; tags: N-terminal GST; dsDNA, one strand shown
# T5 sequence: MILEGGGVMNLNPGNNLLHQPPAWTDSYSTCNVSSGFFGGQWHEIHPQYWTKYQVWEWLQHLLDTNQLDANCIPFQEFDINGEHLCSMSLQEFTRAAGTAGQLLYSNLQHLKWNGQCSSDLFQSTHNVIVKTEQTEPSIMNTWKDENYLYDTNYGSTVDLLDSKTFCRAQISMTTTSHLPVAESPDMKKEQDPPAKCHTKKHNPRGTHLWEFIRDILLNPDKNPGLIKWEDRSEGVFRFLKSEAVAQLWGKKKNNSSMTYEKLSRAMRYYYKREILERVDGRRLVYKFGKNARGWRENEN
# How it was run: as §1
# SPI1 = SPI1 (Homo sapiens, UniProt P17947 1-270); conditions: protein: recombinant; tags: N-terminal GST; dsDNA, one strand shown
# How it was run: as §1
# SPIB = SPIB (Homo sapiens, UniProt Q01892 1-262); conditions: protein: recombinant; tags: N-terminal GST; dsDNA, one strand shown
# Chain of SPIB (Q01892 whole entry): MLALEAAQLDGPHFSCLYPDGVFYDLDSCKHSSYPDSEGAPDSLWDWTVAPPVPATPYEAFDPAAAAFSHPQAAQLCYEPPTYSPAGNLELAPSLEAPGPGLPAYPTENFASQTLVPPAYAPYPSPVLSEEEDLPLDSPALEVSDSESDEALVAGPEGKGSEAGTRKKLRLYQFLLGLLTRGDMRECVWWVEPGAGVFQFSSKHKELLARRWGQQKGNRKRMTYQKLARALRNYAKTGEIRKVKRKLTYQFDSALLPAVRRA
# How it was run: as §1
# ELK3 = molecular target: T6, ELK3 (Homo sapiens, UniProt P41970 1-407); conditions: protein: recombinant; tags: N-terminal GST; dsDNA, one strand shown
# T6 sequence: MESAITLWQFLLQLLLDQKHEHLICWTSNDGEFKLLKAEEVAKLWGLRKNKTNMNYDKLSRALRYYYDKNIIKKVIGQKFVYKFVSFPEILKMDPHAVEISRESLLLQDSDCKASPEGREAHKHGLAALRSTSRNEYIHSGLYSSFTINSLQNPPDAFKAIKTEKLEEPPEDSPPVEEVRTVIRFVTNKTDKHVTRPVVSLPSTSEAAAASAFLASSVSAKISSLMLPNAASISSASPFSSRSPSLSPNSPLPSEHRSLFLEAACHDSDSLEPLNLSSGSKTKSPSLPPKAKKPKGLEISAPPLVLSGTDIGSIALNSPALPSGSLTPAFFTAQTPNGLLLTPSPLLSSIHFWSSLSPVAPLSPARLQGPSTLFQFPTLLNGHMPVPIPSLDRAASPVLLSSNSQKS
# How it was run: as §1
# FEV = molecular target: T7, FEV (Homo sapiens, UniProt Q99581 1-238); conditions: protein: recombinant; tags: N-terminal GST; dsDNA, one strand shown
# T7 sequence: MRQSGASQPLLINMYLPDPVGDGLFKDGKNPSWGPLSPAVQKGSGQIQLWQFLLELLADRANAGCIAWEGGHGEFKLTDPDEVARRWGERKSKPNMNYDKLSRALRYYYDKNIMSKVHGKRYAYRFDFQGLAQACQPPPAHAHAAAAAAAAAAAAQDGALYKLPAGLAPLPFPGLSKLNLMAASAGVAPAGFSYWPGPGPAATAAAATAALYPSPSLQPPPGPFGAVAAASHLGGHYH
# How it was run: as §1
# ETV5 = ETV5 (Homo sapiens, UniProt P41161 1-510); conditions: protein: recombinant; tags: N-terminal GST; dsDNA, one strand shown
# Chain of ETV5 (P41161 whole entry): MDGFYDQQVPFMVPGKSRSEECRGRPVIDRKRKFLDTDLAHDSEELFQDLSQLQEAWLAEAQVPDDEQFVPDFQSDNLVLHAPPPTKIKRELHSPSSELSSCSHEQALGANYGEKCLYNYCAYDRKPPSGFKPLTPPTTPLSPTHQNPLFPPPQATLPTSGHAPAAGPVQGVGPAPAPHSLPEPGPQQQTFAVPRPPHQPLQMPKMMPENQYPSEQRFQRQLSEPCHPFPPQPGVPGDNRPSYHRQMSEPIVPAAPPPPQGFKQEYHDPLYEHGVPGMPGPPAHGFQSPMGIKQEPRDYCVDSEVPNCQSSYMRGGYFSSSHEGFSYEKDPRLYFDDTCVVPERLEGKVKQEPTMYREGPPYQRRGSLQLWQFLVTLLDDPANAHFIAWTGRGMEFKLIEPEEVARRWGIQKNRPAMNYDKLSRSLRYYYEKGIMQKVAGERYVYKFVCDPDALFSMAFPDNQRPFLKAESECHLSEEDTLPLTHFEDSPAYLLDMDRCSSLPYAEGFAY
# How it was run: as §1
# HSF1 = HSF1 (Homo sapiens, UniProt Q00613 1-529); conditions: protein: recombinant; tags: N-terminal GST; chain copies: 3; dsDNA, one strand shown
# Chain of HSF1 (Q00613 whole entry): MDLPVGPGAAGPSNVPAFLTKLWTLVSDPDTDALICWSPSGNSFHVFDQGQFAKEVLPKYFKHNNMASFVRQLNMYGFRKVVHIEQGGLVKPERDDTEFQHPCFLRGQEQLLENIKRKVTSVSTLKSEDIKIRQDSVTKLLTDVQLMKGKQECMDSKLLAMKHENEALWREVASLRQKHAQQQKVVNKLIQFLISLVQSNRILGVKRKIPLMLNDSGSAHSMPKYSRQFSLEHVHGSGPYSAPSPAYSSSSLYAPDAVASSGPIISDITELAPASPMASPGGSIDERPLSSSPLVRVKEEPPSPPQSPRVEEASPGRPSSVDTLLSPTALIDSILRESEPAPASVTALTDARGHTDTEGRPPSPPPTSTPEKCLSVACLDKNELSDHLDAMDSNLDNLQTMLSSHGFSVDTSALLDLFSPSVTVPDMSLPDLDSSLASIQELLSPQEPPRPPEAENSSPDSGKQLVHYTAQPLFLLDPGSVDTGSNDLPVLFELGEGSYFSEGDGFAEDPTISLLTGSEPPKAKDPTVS
# How it was run: as §1
# SPIC = molecular target: T8, SPIC (Homo sapiens, UniProt Q8N5J4 1-248); conditions: protein: recombinant; tags: N-terminal GST; dsDNA, one strand shown
# T8 sequence: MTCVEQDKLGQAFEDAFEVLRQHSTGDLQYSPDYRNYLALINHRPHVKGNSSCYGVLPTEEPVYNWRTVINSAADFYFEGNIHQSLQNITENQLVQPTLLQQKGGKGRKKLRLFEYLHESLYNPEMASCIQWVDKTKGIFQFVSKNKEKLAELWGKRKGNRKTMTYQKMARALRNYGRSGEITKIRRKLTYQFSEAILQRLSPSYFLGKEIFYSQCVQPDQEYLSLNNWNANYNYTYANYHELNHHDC
# How it was run: as §1
# ELF4 = ELF4 (Homo sapiens, UniProt Q99607 1-663); conditions: protein: recombinant; tags: N-terminal GST; dsDNA, one strand shown
# Chain of ELF4 (Q99607 whole entry): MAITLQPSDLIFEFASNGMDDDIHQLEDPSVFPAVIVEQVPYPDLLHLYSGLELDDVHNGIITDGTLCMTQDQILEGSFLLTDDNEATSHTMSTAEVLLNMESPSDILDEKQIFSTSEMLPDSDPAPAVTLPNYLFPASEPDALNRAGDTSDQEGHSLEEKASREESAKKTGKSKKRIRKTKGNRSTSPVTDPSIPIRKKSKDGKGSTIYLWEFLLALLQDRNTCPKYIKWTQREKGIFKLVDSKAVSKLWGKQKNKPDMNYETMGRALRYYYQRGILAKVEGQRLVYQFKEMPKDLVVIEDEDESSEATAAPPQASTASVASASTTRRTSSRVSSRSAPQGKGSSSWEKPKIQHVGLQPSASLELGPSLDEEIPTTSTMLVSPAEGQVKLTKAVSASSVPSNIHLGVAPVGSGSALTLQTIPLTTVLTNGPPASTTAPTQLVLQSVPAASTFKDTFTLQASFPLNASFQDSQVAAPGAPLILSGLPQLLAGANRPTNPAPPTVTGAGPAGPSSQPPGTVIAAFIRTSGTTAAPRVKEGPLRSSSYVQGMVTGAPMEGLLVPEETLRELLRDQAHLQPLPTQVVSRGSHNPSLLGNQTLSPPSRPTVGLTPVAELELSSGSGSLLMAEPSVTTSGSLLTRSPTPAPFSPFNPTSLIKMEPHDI
# How it was run: as §1
# ELK4 = molecular target: T9, ELK4 (Homo sapiens, UniProt P28324-2 1-405); conditions: protein: recombinant; tags: N-terminal GST; dsDNA, one strand shown
# T9 sequence: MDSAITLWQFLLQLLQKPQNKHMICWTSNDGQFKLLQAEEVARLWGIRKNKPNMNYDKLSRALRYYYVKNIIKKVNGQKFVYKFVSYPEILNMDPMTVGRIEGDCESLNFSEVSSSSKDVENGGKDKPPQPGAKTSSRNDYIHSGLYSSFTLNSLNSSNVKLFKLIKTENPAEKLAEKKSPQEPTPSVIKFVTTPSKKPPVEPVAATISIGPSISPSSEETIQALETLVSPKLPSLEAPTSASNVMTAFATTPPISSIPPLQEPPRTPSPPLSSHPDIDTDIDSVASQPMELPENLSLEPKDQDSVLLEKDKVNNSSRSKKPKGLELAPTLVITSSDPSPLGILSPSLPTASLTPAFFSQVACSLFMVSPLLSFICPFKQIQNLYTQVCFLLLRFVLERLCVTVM
# How it was run: as §1
# ETV2 = molecular target: T10, ETV2 (Homo sapiens, UniProt O00321 1-342); conditions: protein: recombinant; tags: N-terminal GST; dsDNA, one strand shown
# T10 sequence: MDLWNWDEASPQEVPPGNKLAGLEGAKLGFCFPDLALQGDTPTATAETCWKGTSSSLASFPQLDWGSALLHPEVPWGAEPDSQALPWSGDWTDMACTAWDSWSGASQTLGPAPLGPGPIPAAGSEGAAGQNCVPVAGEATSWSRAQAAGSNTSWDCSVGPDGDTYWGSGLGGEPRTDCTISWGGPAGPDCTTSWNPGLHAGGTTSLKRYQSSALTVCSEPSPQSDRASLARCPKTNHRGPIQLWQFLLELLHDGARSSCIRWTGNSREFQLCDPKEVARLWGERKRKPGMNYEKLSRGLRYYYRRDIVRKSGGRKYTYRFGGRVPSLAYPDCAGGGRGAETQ
# How it was run: as §1
# ELF3 = molecular target: T11, ELF3 (Homo sapiens, UniProt P78545 1-371); conditions: protein: recombinant; tags: N-terminal GST; dsDNA, one strand shown
# T11 sequence: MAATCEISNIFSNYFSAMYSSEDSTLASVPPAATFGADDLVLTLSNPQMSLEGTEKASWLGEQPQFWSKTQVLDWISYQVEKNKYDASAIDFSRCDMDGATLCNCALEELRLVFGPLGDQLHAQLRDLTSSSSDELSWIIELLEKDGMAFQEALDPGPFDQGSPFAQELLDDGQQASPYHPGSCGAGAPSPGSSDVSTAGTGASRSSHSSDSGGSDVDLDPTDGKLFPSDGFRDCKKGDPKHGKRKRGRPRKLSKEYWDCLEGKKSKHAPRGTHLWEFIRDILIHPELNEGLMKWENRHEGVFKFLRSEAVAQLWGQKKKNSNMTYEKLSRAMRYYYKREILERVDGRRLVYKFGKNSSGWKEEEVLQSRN
# How it was run: as §1
# CRX = CRX (Homo sapiens, UniProt O43186 1-299); conditions: protein: recombinant; tags: N-terminal GST; dsDNA, one strand shown
# Chain of CRX (O43186 whole entry): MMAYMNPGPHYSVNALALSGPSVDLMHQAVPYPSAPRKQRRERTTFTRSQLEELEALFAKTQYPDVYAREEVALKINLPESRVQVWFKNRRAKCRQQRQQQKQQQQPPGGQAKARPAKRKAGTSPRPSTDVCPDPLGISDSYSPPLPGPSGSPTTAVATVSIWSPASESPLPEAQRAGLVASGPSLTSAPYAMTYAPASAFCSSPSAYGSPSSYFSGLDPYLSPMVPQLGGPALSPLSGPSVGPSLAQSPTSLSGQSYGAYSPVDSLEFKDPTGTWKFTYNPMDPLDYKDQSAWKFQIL
# How it was run: as §1
# ETV1 = ETV1 (Homo sapiens, UniProt P50549 1-477); conditions: protein: recombinant; tags: N-terminal GST; dsDNA, one strand shown
# Chain of ETV1 (P50549 whole entry): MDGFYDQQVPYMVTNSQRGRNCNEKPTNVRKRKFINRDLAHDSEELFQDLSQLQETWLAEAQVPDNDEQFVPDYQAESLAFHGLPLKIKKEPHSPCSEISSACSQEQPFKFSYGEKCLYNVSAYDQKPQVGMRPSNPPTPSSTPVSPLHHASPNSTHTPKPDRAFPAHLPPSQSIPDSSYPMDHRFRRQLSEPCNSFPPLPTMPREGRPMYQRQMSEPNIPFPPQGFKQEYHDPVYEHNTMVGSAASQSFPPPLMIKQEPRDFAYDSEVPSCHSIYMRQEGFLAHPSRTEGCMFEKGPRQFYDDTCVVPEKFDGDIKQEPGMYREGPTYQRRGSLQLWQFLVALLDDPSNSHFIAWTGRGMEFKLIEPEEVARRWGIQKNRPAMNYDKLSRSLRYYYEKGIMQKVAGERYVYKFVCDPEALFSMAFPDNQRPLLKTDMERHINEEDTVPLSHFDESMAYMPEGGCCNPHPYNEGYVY
# How it was run: as §1
sequence,measurement,setting,value
CTTCAG,binding signal,FLI1,"1.34 fold enrichment (6-mer frequency, TF over GST control)"
same,binding signal,ELK1,"1.25 fold enrichment (6-mer frequency, TF over GST control)"
same,binding signal,GABPA,"1.3 fold enrichment (6-mer frequency, TF over GST control)"
same,binding signal,ERG,"1.32 fold enrichment (6-mer frequency, TF over GST control)"
same,binding signal,ELF1,"1.36 fold enrichment (6-mer frequency, TF over GST control)"
same,binding signal,EHF,"1.34 fold enrichment (6-mer frequency, TF over GST control)"
same,binding signal,SPI1,"1.29 fold enrichment (6-mer frequency, TF over GST control)"
same,binding signal,SPIB,"1.28 fold enrichment (6-mer frequency, TF over GST control)"
same,binding signal,ELK3,"1.34 fold enrichment (6-mer frequency, TF over GST control)"
same,binding signal,FEV,"1.26 fold enrichment (6-mer frequency, TF over GST control)"
same,binding signal,ETV5,"1.21 fold enrichment (6-mer frequency, TF over GST control)"
same,binding signal,HSF1,"1.23 fold enrichment (6-mer frequency, TF over GST control)"
same,binding signal,SPIC,"1.26 fold enrichment (6-mer frequency, TF over GST control)"
same,binding signal,ELF4,"1.34 fold enrichment (6-mer frequency, TF over GST control)"
same,binding signal,ELK4,"1.41 fold enrichment (6-mer frequency, TF over GST control)"
same,binding signal,ETV2,"1.23 fold enrichment (6-mer frequency, TF over GST control)"
same,binding signal,ELF3,"1.39 fold enrichment (6-mer frequency, TF over GST control)"
same,binding signal,CRX,"1.16 fold enrichment (6-mer frequency, TF over GST control)"
same,binding signal,ETV1,"1.33 fold enrichment (6-mer frequency, TF over GST control)"
